# Tests used:
# Test in all cases: DAPPL (digital affinity profiling via proximity ligation, sequencing); 10 mM Tris-HCl pH 7.5, 50 mM NaCl, 1 mM DTT, 4% glycerol, room temperature, 30 min; GST-TFs on glutathione beads, 16-mer random dsDNA library, 0.1% formaldehyde crosslink after washing; high values mean tight binding
# [1] = biological target: T1, FEV (Homo sapiens, UniProt Q99581 1-238); details: protein: recombinant; tags: N-terminal GST; dsDNA, one strand shown
# T1 sequence: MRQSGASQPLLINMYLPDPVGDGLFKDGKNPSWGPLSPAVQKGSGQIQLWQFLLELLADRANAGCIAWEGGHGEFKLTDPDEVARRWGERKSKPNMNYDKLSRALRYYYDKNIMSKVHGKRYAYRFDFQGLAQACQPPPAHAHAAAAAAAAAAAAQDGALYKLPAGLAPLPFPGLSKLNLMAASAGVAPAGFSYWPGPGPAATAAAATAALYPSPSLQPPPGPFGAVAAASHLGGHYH
# Method in brief: (§1)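 Binding signal is defined as a hexamer's read frequency for one factor over its frequency for the tag-only sample. To obtain reads, GST-fused human transcription factors were expressed in yeast, captured on glutathione beads, barcoded with DNA and pooled with that sample. Pools met 200 nmole of a 16-mer random double-stranded DNA library in Tris/NaCl/DTT/glycerol buffer for 30 min at room temperature before washing, 0.1% formaldehyde crosslinking, proximity ligation (BsaI/T4 ligase, 1 h, 37 °C), PCR and Illumina NextSeq500 sequencing.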
# [2] = biological target: ETV5 (Homo sapiens, UniProt P41161 1-510); details: protein: recombinant; tags: N-terminal GST; dsDNA, one strand shown
# Sequence of ETV5 (P41161 whole entry): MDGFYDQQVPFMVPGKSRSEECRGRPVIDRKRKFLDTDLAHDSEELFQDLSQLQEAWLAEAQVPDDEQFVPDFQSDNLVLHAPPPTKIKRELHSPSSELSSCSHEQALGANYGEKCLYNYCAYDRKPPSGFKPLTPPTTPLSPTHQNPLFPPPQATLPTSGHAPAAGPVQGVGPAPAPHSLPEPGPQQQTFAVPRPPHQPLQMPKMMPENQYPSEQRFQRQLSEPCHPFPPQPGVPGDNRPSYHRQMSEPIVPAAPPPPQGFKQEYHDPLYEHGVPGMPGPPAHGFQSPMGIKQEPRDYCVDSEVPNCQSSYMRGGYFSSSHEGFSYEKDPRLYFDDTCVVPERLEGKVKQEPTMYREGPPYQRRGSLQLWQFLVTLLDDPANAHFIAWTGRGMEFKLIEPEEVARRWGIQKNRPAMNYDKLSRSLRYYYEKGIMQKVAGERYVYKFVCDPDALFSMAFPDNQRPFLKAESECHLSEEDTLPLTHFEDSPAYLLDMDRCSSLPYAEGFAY
# Method in brief: as §1
# [3] = biological target: HSF1 (Homo sapiens, UniProt Q00613 1-529); details: protein: recombinant; tags: N-terminal GST; chain copies: 3; dsDNA, one strand shown
# Sequence of HSF1 (Q00613 whole entry): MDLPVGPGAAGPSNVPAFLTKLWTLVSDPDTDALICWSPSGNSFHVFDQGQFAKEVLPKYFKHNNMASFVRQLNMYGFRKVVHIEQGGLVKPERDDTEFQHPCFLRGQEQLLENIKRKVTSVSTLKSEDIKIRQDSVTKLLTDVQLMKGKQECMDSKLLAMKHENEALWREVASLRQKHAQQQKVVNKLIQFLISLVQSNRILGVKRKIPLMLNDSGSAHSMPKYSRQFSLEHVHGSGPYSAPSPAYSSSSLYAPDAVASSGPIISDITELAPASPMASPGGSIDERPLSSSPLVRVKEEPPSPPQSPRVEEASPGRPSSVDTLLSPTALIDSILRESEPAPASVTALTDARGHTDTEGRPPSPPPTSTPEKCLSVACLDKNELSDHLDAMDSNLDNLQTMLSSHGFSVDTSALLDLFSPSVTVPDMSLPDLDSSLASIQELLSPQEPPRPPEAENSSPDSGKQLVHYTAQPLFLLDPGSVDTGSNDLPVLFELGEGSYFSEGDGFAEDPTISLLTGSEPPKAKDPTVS
# Method in brief: as §1
# [4] = biological target: T2, SPIC (Homo sapiens, UniProt Q8N5J4 1-248); details: protein: recombinant; tags: N-terminal GST; dsDNA, one strand shown
# T2 sequence: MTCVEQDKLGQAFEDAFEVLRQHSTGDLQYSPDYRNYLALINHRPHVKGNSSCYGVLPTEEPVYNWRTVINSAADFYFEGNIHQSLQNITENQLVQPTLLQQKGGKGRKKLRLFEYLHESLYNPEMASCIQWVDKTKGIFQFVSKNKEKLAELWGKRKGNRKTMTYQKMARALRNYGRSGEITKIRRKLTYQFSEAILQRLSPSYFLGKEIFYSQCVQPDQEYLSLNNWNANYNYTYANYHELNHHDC
# Method in brief: as §1
# [5] = biological target: ELF4 (Homo sapiens, UniProt Q99607 1-663); details: protein: recombinant; tags: N-terminal GST; dsDNA, one strand shown
# Sequence of ELF4 (Q99607 whole entry): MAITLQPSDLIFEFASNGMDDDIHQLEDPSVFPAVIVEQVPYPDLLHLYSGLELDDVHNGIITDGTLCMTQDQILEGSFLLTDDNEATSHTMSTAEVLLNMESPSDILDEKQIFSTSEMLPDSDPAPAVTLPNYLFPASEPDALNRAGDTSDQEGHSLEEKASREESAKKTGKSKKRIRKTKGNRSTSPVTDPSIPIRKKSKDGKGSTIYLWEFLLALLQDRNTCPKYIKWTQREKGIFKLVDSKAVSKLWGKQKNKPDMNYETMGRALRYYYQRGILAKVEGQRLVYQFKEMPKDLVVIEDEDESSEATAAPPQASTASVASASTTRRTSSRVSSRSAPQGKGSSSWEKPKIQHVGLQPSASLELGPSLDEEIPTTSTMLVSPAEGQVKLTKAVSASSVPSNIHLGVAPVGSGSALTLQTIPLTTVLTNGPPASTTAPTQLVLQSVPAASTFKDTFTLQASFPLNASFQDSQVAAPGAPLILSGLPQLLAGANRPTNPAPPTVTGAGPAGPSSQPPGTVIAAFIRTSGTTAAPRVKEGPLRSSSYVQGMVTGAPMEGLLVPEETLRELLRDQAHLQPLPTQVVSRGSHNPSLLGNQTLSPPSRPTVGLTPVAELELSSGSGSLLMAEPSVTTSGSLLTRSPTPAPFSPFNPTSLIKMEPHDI
# Method in brief: as §1
# [6] = biological target: T3, ELK4 (Homo sapiens, UniProt P28324-2 1-405); details: protein: recombinant; tags: N-terminal GST; dsDNA, one strand shown
# T3 sequence: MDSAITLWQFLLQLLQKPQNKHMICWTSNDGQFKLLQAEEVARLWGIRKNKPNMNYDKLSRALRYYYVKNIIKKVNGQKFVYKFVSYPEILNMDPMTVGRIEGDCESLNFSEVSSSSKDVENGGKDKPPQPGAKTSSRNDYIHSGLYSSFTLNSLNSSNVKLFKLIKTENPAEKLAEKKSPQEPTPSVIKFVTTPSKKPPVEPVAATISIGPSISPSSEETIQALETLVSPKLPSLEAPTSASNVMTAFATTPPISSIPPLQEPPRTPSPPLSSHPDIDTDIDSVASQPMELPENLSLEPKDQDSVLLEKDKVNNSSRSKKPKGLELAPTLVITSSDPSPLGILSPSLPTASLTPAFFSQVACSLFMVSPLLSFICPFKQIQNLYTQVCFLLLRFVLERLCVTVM
# Method in brief: as §1
# [7] = biological target: T4, ETV2 (Homo sapiens, UniProt O00321 1-342); details: protein: recombinant; tags: N-terminal GST; dsDNA, one strand shown
# T4 sequence: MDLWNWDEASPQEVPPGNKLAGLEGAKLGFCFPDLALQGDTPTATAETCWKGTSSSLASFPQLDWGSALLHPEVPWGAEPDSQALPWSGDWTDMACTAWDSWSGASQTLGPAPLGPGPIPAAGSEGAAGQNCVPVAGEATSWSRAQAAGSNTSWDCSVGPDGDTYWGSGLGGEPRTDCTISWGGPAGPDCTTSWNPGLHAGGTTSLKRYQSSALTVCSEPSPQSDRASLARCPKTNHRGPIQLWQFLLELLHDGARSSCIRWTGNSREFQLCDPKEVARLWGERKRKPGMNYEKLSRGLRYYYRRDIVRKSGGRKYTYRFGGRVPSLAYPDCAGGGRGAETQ
# Method in brief: as §1
# [8] = biological target: T5, ELF3 (Homo sapiens, UniProt P78545 1-371); details: protein: recombinant; tags: N-terminal GST; dsDNA, one strand shown
# T5 sequence: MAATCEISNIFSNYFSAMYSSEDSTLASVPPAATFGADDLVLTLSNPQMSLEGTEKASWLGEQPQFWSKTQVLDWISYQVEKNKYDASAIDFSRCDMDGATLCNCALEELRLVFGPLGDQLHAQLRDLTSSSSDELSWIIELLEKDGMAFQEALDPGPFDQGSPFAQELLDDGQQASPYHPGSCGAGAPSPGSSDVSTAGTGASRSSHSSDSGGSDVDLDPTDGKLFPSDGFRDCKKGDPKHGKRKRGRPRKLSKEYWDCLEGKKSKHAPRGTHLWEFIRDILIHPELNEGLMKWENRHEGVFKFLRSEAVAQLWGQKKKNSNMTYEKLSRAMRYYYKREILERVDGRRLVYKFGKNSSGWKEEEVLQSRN
# Method in brief: as §1
# [9] = biological target: CRX (Homo sapiens, UniProt O43186 1-299); details: protein: recombinant; tags: N-terminal GST; dsDNA, one strand shown
# Sequence of CRX (O43186 whole entry): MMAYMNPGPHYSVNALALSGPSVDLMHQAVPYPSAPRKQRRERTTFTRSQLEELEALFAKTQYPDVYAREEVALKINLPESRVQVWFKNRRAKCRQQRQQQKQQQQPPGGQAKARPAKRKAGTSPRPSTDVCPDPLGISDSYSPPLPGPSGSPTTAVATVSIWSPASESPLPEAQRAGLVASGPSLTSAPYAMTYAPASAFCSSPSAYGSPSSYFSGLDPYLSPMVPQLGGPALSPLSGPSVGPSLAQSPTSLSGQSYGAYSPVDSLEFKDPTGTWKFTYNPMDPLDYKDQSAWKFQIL
# Method in brief: as §1
# [10] = biological target: ETV1 (Homo sapiens, UniProt P50549 1-477); details: protein: recombinant; tags: N-terminal GST; dsDNA, one strand shown
# Sequence of ETV1 (P50549 whole entry): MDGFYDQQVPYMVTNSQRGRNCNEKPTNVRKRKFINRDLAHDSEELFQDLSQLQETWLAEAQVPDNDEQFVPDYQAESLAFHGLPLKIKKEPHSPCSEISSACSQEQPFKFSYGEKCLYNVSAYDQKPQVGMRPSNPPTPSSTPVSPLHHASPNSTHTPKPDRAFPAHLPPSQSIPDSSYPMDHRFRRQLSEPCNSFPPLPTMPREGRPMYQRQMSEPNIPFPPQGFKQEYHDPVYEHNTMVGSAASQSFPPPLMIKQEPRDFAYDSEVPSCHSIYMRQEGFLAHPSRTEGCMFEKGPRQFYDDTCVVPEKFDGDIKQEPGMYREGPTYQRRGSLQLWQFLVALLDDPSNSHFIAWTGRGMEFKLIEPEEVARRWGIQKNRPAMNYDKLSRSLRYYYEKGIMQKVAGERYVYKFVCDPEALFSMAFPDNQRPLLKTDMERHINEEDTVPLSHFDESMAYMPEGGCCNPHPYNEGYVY
# Method in brief: as §1
# [11] = biological target: T6, ERF (Homo sapiens, UniProt P50548 1-548); details: protein: recombinant; tags: N-terminal GST; dsDNA, one strand shown
# T6 sequence: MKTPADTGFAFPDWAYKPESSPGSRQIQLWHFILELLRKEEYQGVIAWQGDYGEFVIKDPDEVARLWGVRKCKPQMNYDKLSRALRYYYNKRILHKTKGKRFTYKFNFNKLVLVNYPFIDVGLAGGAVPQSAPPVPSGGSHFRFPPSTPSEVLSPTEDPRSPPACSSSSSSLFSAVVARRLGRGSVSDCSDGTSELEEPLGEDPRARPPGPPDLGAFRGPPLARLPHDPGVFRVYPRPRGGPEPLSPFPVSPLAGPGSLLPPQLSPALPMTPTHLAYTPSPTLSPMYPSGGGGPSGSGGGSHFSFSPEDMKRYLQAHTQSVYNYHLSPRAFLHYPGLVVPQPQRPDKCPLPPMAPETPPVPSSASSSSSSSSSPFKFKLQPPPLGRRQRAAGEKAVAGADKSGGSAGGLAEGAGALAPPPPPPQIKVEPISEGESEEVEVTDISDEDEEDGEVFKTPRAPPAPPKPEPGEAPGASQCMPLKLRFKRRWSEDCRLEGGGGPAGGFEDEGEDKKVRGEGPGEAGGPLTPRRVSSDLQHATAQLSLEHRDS
# Method in brief: as §1
# [12] = biological target: T7, ETV3L (Homo sapiens, UniProt Q6ZN32 1-361); details: protein: recombinant; tags: N-terminal GST; dsDNA, one strand shown
# T7 sequence: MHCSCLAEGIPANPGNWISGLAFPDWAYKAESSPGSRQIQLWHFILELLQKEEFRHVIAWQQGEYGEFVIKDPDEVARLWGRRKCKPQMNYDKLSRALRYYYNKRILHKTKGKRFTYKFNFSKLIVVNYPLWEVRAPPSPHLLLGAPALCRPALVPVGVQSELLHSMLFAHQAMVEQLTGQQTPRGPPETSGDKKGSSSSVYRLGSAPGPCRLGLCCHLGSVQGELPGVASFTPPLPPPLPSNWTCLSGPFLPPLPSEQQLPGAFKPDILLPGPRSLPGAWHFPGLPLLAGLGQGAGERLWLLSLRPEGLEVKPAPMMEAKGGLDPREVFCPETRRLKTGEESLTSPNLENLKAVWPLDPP
# Method in brief: as §1
# [13] = biological target: T8, ETS2 (Homo sapiens, UniProt P15036 1-469); details: protein: recombinant; tags: N-terminal GST; dsDNA, one strand shown
# T8 sequence: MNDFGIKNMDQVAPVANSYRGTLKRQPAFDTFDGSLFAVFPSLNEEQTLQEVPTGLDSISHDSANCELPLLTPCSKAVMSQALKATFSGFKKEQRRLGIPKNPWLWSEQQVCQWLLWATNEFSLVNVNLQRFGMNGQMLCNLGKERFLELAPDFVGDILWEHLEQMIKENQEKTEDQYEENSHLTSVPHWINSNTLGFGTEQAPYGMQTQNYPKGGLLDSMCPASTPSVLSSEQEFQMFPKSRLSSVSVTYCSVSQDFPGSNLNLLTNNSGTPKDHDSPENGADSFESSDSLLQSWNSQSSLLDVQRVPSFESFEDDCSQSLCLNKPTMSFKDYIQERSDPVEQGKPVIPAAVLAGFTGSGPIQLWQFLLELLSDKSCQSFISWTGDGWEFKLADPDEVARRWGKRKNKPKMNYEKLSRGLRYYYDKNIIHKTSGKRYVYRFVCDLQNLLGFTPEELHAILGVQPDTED
# Method in brief: as §1
# [14] = biological target: T9, SPDEF (Homo sapiens, UniProt O95238 1-335); details: protein: recombinant; tags: N-terminal GST; dsDNA, one strand shown
# T9 sequence: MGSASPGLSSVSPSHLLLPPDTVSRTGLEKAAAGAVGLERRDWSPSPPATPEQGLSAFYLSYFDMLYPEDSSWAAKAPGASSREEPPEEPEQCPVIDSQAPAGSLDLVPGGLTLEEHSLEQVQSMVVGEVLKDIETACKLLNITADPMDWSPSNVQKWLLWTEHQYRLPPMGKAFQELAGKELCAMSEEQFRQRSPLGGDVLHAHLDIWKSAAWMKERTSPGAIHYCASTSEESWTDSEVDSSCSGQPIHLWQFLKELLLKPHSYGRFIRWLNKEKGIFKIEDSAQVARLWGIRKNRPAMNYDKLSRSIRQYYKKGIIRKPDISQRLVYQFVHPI
# Method in brief: as §1
# [15] = biological target: T10, ETV7 (Homo sapiens, UniProt Q9Y603 1-341); details: protein: recombinant; tags: N-terminal GST; dsDNA, one strand shown
# T10 sequence: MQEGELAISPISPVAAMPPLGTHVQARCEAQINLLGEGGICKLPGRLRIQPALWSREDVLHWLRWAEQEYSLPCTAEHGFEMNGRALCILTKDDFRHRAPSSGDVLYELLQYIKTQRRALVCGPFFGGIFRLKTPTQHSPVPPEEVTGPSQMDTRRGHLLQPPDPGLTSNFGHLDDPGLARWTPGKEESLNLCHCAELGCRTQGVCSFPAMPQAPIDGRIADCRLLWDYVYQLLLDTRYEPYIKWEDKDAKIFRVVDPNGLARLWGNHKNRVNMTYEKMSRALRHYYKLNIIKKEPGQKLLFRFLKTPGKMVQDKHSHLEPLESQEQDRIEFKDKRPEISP
# Method in brief: as §1
# [16] = biological target: T11, ELF5 (Homo sapiens, UniProt Q9UKW6-2 1-255); details: protein: recombinant; tags: N-terminal GST; dsDNA, one strand shown
# T11 sequence: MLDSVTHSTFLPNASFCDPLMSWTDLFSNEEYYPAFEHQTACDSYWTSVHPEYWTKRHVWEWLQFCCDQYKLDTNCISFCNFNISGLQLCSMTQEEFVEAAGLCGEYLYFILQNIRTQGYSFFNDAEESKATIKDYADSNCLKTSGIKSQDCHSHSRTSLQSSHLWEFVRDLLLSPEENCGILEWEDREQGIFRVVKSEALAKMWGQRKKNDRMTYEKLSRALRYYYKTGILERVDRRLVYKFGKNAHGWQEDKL
# Method in brief: as §1
# [17] = biological target: T12, ETV3 (Homo sapiens, UniProt P41162-2 1-143); details: protein: recombinant; tags: N-terminal GST; dsDNA, one strand shown
# T12 sequence: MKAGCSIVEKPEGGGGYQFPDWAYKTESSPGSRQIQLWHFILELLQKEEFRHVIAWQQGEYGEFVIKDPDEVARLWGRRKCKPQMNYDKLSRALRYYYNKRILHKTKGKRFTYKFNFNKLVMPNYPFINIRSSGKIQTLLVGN
# Method in brief: as §1
# [18] = biological target: ETV6 (Homo sapiens, UniProt P41212 1-452); details: protein: recombinant; tags: N-terminal GST; dsDNA, one strand shown
# Sequence of ETV6 (P41212 whole entry): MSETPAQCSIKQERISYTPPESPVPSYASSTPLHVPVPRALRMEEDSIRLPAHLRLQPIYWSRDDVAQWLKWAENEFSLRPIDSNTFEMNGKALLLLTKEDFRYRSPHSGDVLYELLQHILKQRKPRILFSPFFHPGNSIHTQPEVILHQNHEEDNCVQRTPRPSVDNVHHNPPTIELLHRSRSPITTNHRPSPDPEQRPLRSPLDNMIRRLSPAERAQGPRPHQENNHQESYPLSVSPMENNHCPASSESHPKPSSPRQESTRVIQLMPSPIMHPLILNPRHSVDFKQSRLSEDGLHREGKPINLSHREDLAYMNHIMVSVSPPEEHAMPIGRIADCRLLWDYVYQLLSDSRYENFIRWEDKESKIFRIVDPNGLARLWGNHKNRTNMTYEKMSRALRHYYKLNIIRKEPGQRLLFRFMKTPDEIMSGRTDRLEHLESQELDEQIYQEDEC
# Method in brief: as §1
sequence,measurement,setting,value
ACTCTT,binding signal,[1],"1.18 fold enrichment (6-mer frequency, TF over GST control)"
same,binding signal,[2],"1.29 fold enrichment (6-mer frequency, TF over GST control)"
same,binding signal,[3],"1.12 fold enrichment (6-mer frequency, TF over GST control)"
same,binding signal,[4],"1.3 fold enrichment (6-mer frequency, TF over GST control)"
same,binding signal,[5],"1.26 fold enrichment (6-mer frequency, TF over GST control)"
same,binding signal,[6],"1.35 fold enrichment (6-mer frequency, TF over GST control)"
same,binding signal,[7],"1.31 fold enrichment (6-mer frequency, TF over GST control)"
same,binding signal,[8],"1.14 fold enrichment (6-mer frequency, TF over GST control)"
same,binding signal,[9],"1.19 fold enrichment (6-mer frequency, TF over GST control)"
same,binding signal,[10],"1.33 fold enrichment (6-mer frequency, TF over GST control)"
same,binding signal,[11],"1.31 fold enrichment (6-mer frequency, TF over GST control)"
same,binding signal,[12],"1.27 fold enrichment (6-mer frequency, TF over GST control)"
same,binding signal,[13],"1.15 fold enrichment (6-mer frequency, TF over GST control)"
same,binding signal,[14],"1.18 fold enrichment (6-mer frequency, TF over GST control)"
same,binding signal,[15],"1.29 fold enrichment (6-mer frequency, TF over GST control)"
same,binding signal,[16],"1.34 fold enrichment (6-mer frequency, TF over GST control)"
same,binding signal,[17],"1.25 fold enrichment (6-mer frequency, TF over GST control)"
same,binding signal,[18],"1.25 fold enrichment (6-mer frequency, TF over GST control)"

# Source: publication PMC7862700, “An all-to-all approach to the identification of sequence-specific readers for epigenetic DNA modifications on cytosine”
